The campaign covered roughly 16,000 compounds. About 5,700 (36%) were called active. Not shown: some 24% with an inconclusive outcome. Calls come from the whole dose curve; as a rule, active = well fitted curve in the direction sought with a large enough effect; inconclusive = small, poorly fitted or top-dose-only effect, or effect the other way; inactive = no such curve, though single readings can be large or run the other way. The list shows a part of the results.
% is set by controls: 0 for no effect and ±100 for the full control effect.

The target of the assay is Cytochrome P450 1A2 (Homo sapiens) (UniProt P05177). The assay is described as follows: Cytochrome panel assay with activity outcomes. Particulars: recombinant CYP, pro-luciferin dealkylation, luminescence, p450-cyp1a2; series mostly up to 57.1 µM.
Cytochrome P450 1A2 (Homo sapiens), sequence (P05177 whole entry, looked up): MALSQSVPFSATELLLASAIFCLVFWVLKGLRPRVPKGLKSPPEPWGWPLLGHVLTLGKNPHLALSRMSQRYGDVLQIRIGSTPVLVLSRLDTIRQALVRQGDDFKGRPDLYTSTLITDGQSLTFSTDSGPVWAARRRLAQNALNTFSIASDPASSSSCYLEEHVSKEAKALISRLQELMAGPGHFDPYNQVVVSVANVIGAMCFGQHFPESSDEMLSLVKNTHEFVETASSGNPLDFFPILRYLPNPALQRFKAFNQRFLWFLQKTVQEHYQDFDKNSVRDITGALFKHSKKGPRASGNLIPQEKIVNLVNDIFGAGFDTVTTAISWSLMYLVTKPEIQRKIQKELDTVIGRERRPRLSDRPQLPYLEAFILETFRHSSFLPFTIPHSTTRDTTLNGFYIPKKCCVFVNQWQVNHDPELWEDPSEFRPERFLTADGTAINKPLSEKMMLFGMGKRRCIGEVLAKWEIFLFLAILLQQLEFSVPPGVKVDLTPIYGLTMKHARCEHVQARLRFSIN
As a reminder, the AC50 is the concentration giving half of the maximal activity seen. For `CCN(CC)CCOC(=O)c1ccc(N)cc1`, the AC50 entry was “inactive”.

Consider `COc1cccc2c1OC1(C)CC2/C(=C(\C)O)C(=O)N1` (stereo not drawn), for which the AC50 result is “inactive”. Take `c1c[nH]c(CN2CCN(Cc3ncc[nH]3)CC2)n1`: the activity, negative = inhibition is 0.981% [at 11.4 µM] (inactive). As to `COC(=O)[C@@]1(Cc2ccccc2)[C@H]2c3cc(C(=O)N4CCCC4)n(CC4CC4)c3C[C@H]2CN1C(=O)c1ccccc1`, the AC50 entry is “inactive”. With `COC(=O)c1ccccc1N/C=C1\CCc2c(c(C)nn2-c2ccccn2)C1=O`, the AC50 is 6.31 µM (active).

Take `NS(=O)(=O)c1ccc(CCNC(=O)C2CCCN2C(=O)OCc2ccccc2)cc1` (stereo not drawn): the AC50 result was “inactive”.

Regarding `O=[N+]([O-])c1c(NCCO)cc(Sc2nc3ccccc3s2)c2nonc12`, the AC50 is 1 µM (active). In the case of `O=C(O)Cc1c(O)ccc2ccccc12`, the activity, negative = inhibition was -9.69% [at 11.4 µM] (inactive). Take `CC12CCC(C(=O)O)(C/C1=N\O)C2(C)C` (stereo not drawn): the AC50 result was “inactive”. On to `CN1CCN(c2ncc3nc(-c4cccc(C#N)c4)c(=O)n(Cc4ccc(F)cc4)c3n2)CC1`, for which the AC50 entry is “inactive”. On the same count and under the same terms, the value for `CC(=O)Nc1ccc(S(=O)(=O)NC(CC(=O)NCCC2=CCCCC2)C(C)C)cc1` (stereo not drawn) was “inactive”. Consider `CC(=O)NNc1nc2ccccc2s1`, for which the AC50 was 11.2 µM (active). On to `Cc1cc(C)nc(NC(=O)CCCC(=O)O)c1`, for which the AC50 entry was “inactive”. For the compound `COc1ccc(C(=O)NCc2cn3ccccc3n2)cc1`, the AC50 was 10 µM (active). As to `CCc1cccc(CC)c1NC(=O)CN(CC(=O)O)CC(=O)O`, the activity, negative = inhibition is -9.69% [at 25.6 µM] (inactive).

On to `CCC(C)NS(=O)(=O)c1ccc(NC(=O)CCC2CCCCC2)cc1` (stereo not drawn), for which the AC50 entry was “inactive”.

Consider `CCCc1nnc(SCC(=O)N2C(C)CCCC2C)n1CCCOC` (stereo not drawn), for which the AC50 result was “inactive”.

As for `CCn1c(C)c(C)c2cc(C(=O)Nc3cccc(Cl)c3)ccc21`, the half-maximal activity concentration (AC50) was 3.16 µM (active). For the compound `COc1ccc(Cc2c(N)nc(N)nc2N)cc1`, the AC50 entry was “inactive”. Same read-out and setting: the value for `O=C(Nc1cccc(F)c1)N1CC2(CCN(C(=O)c3cc(C(F)(F)F)cc(C(F)(F)F)c3)CC2)C1` was “inactive”; that for `Cc1ccc(-c2csc(N3CCC(NS(=O)(=O)c4ccc5c(c4)OCCO5)CC3)n2)cc1` was 5.01 µM (active); that for `Cc1cccc(C)c1NC(=O)CS(=O)CC(=O)NCCCc1ccccc1` (stereo not drawn) was “inactive”. Take `COc1ccccc1/C=C/C=N/N1CCN(Cc2cccc3ccccc23)CC1`: the AC50 is 7.08 µM (active). `CCOC(=O)N1CCN(C(=O)CNCc2cccs2)CC1`: the AC50 result is “inactive”.

Consider `C[C@H](CCC(=O)NCC(=O)O)[C@H]1CC[C@H]2[C@H]3[C@@H](C[C@@H](O)[C@]12C)[C@]1(C)CC[C@H](O)C[C@@H]1C[C@@H]3O`, for which the AC50 entry was “inactive”. `CCOC(=O)c1sc(NC(=O)CCCCCN2C(=O)c3cccc4cccc(c34)C2=O)nc1C`: the concentration at half-maximal activity (AC50) is 25.1 µM (active).

With `CCCc1nnc(SCC(=O)N2CCCC(C)C2)n1CC1CCCO1` (stereo not drawn), the AC50 entry was “inactive”. For `COC(=O)[C@@]1(Cc2ccc(F)cc2)[C@@H]2C(=CC(=O)[C@H]2CC(=O)C(=O)N2CCCC2)CN1C(=O)c1ccccc1`, the AC50 entry is “inactive”. Consider `C(=N\Nc1nc(Nc2ccccc2)nc(N2CCOCC2)n1)/c1c[nH]c2ccccc12`, for which the AC50 was 10 µM (active). For the compound `CSC1(SC2=NCCN2)SC2(NCCN2)S1`, the AC50 is 0.398 µM (active). `COC(=O)c1sc2ncccc2c1OCc1c(Cl)cccc1Cl`: the AC50 is 0.158 µM (active). As to `O=CN[C@@H](Cc1cnc[nH]1)C(=O)O`, the activity, negative = inhibition was -8.82% [at 11.4 µM] (inactive). `Cc1ccc(SCc2nnc(NC(=O)c3ccccc3)s2)cc1`: the AC50 entry is “inactive”.

As for `COc1ccc(CNc2ncnc3ccc(-c4ccoc4)cc23)c(OC)c1`, the AC50 is 1.58 µM (active). As for `Cc1nc2ccc3nc(NC(=O)c4ccc(S(=O)(=O)N5CCOCC5)cc4)sc3c2s1`, the AC50 result is “inactive”. Regarding `O=C(O)[C@@H](O)[C@@H](O)[C@H](O)[C@H](O)CO`, the activity, negative = inhibition was -5.55% [at 2.29 µM] (inactive).

On to `Cc1ccc(S(=O)(=O)CCCS(=O)(=O)c2ccc(C)cc2)cc1`, for which the AC50 entry was “inactive”. Turning to `CN1CCCC2(CCN(C(=O)c3cccn3C)CC2)C1`, the AC50 entry was “inactive”. On the same count and under the same terms, the figure for `CCn1c(SCC(=O)c2ccc3ccccc3c2)nnc1-c1cccs1` is 3.55 µM (active). Consider `O=c1n(CCCN2CCN(c3cccc(Cl)c3)CC2)nc2ccccn12`, for which the AC50 result was “inactive”. Regarding `C(=N\n1cnnc1)/c1cccn1-c1ccccc1`, the AC50 was 8.91 µM (active).

`C1CCc2nnnn2CC1`: the AC50 result was “inactive”. The same measure, in the same setting: the entry for `COc1ccc(C(C(=O)NC2CCCCC2)N(C(=O)c2sc(C)nc2C)c2ccc(OC)cc2)cc1` (stereo not drawn) is “inactive”; for `Cc1nc(SCC(=O)Nc2ccc3c(c2)OCCO3)c2oc3ccccc3c2n1` it is 1 µM (active). On to `COc1ccccc1CNc1cc(-c2c(C)noc2C)ncn1`, for which the AC50 was 5.01 µM (active). With `O=C1c2cccc3c(Nc4ccccc4Cl)c([N+](=O)[O-])cc(c23)C(=O)N1CCO`, the AC50 is 1.78 µM (active). With `COc1ccc(-c2c(C)oc3c(CN4CCN(CCO)CC4)c(O)ccc3c2=O)cc1OC`, the AC50 entry was “inactive”. On to `CCS(=O)(=O)N(C)[C@@H]1c2cc(C#N)ccc2OC(C)(C)[C@H]1O`, for which the AC50 entry is “inactive”. Consider `Cc1ccc(S(=O)(=O)Oc2ccc(C3C4=C(CCCC4=O)OC4=C3C(=O)CCC4)cc2)cc1`, for which the AC50 entry is “inactive”.

Regarding `Oc1c(CN2CCOCC2)ccc(CN2CCOCC2)c1O`, the activity, negative = inhibition was -11.9% [at 2.29 µM] (inactive).

Regarding `CSc1ccc(NC(=O)Nc2cc(C)ccn2)cc1`, the AC50 was 0.501 µM (active). For the compound `COc1ccc(N2CC(C(=O)Nc3cc(C)on3)CC2=O)cc1` (stereo not drawn), the AC50 result was “inactive”.

For the compound `Cc1ccc(C(=O)N/N=C/c2ccc(S(=O)(=O)O)o2)c(Cl)c1`, the AC50 entry is “inactive”. Still for that read-out and setting: the figure for `CCCC/C=C/C(NC(=O)c1cccs1)c1ccccc1` (stereo not drawn) is 1.58 µM (active). For the compound `O=C(Nc1ccccc1N1CCN(C(=O)c2ccc(Cl)cc2)CC1)c1cc(Br)ccc1Cl`, the AC50 result was “inactive”. As to `Cc1ccc(Nc2nc(-c3c(C)nc4ncccn34)cs2)cc1`, the concentration at half-maximal activity (AC50) was 3.16 µM (active).

Turning to `Cc1onc(-c2ccccc2Cl)c1C(=O)NCC(=O)O`, the AC50 entry was “inactive”.

As for `CS(=O)(=O)Nc1cccc(-c2cc(NCc3cccs3)ncn2)c1`, the AC50 is 6.31 µM (active). As to `CN(C)CCCNc1ncnc2nc[nH]c12`, the activity, negative = inhibition is -16.6% [at 11.4 µM] (inactive). With `O=C(Nc1cc(C(F)(F)F)ccc1N1CCCCC1)c1ccc(Br)o1`, the AC50 was 0.282 µM (active).

Take `Cc1cc2nc(CCN(C(=S)NCC(C)C)C3CCCC3)[nH]c2cc1C`: the AC50 is 3.16 µM (active).

In the case of `Cc1c(O)c(=O)n(-c2ccccc2)n1C`, the activity, negative = inhibition was -12.4% [at 25.6 µM] (inactive). As for `c1ccc2c(c1)-c1nc3ccccc3cc1[C@H]2N1CCOCC1`, the AC50 was 1.26 µM (active).
